Screening data deposited in PubChem by National Center for Advancing Translational Sciences (NCATS).
Rows were chosen to be rich in hits. Some 7.7% of all compounds tested hit in one or more screens of this group.
FBPA Giardia inh – blocks Giardia fructose-bisphosphate aldolase activity. A8B2U2. purified Giardia FBPA. Potency, µM (titrated, usually from 59.6 µM), actives largely listed as inhibitors. 0.71% of 290,000 active. AID 2451; also: nearly all actives have a fitted effect of over 55% in size
Target sequence (A8B2U2 whole entry, looked up): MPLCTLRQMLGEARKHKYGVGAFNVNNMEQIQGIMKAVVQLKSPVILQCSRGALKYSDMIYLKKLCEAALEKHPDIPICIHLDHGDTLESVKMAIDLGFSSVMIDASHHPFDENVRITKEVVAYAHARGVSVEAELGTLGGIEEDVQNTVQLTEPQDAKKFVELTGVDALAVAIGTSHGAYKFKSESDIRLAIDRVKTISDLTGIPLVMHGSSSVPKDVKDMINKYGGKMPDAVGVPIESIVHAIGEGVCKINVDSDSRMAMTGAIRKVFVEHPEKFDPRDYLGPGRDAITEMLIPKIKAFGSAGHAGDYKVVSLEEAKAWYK
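40 nM FBPA preincubated 10 min at RT with compound (up to 57.5 uM final), then substrate plus GAPDH/TPI/NAD/arsenate coupling and diaphorase/resazurin added. Fluorescence read after 20 min at RT, 525/598 nm.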
HCMV antiviral – inhibitors of human cytomegalovirus | HFF cells, HCMV-luciferase reporter, 72 h; stronger effect = lower value | activity change, negative = inhibition, % at 57.5 µM | 4.5% of 410,000 active | AID 1259415; in the data active = activity change below about -60%; inconclusive = no clear call, values can overlap the other calls; inactive = above about -39%
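Cell-based, HFFs, 1000 cells/well, 16 h 37C; cpds in DMSO + HCMV-luc, MOI 1 PFU/cell; 72 h 37C; OneGlo luminescence after 5 min RT; norm. to buffer vs Salinomycin 10uM.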
Sm TGR inh – inhibitors of Schistosoma mansoni thioredoxin glutathione reductase; AID 485364; 3% of 360,000 active; purified TGR, DTNB reduction, TNB absorbance 405 nm; Potency, µM (top dose mostly 114 µM), hits mostly inhibitors; also: nearly all actives have a fitted effect of over 60% in size
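Kinetic colorimetric format: TGR-catalysed, NADPH-driven DTNB reduction monitored via TNB absorbance. Enzyme dispensed at 20 nM; compound exposure 15 min at room temperature before reaction start.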
RE007 growth inh – less growth of the S. pombe RE007 Vpr strain | Potency, µM (highest dose often 92.2 µM), most hits filed as inhibitors | 0.21% of 360,000 active | S. pombe RE007 Vpr strain, BacTiter-Glo ATP luminescence, 24 h | AID 651644; active = well fitted falling curve with a large enough effect; inconclusive = small, poorly fitted or top-dose-only effect; inactive = no such curve, though single readings can be large or run the other way; also: nearly all actives have a fitted effect of over 50% in size
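Fission yeast RE007 carrying one integrated HIV-1 vpr copy, seeded at OD 0.01 in PMG+AL medium with 23 nL pinned compound. Grown 24 h at 30 degrees; viability read by BacTiter-Glo luminescence after 5 min.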
FMDV inh – blocks foot and mouth disease virus; Potency, µM (titrated, usually from 57.9 µM), most hits filed as inhibitors; 1.2% of 410,000 active; FMDV antiviral cell-based qHTS; calls by dose curve; tested in HEK293T cells; also: read-out not given here; nearly all actives have a fitted effect of over 45% in size
Tb PYK inh – inhibitors of Trypanosoma brucei pyruvate kinase; Q57TT1; 0.12% of 410,000 active; Potency, µM (doses to about 76.8 µM), hits mostly inhibitors; AID 624173; TbPYK enzyme, Kinase-Glo Plus ATP luminescence, 45 min; also: nearly all actives have a fitted effect of over 50% in size
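Enzyme and substrate buffer are dispensed first and compound is pin-transferred. ADP at 130 uM final then starts the reaction, which runs 45 min at room temperature. Detection reagent is added for 10 min before luminescence is imaged.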
Of the large screens only hits and unclear results are named; the others gave an inactive call. Unless noted, calls follow the shape of the dose curve; as a rule, active = well fitted curve in the direction sought with a large enough effect; inconclusive = small, poorly fitted or top-dose-only effect, or another doubt; inactive = no such curve, though single readings can be large; an effect the other way counts as inactive or inconclusive.

O=S1(=O)c2ccc(Br)cc2OC2CCCN1C2 (configuration not stated)	none (no result: FBPA Giardia inh, Sm TGR inh, RE007 growth inh, FMDV inh, Tb PYK inh)
CCn1c(C)c(CS(=O)(=O)c2ccccc2)[nH]c1=O	Sm TGR inh 0.0282µM
CC(=O)N1CCc2c(sc3c2c(=O)n(CCc2ccccc2)c(=O)n3CC(=O)Nc2ccccc2F)C1	HCMV antiviral inconclusive (no result: FBPA Giardia inh, RE007 growth inh)
O=S(Cc1ccccc1)CC(O)(c1ccc(Cl)cc1)c1ccc(Cl)cc1 (configuration not stated)	HCMV antiviral -92
CCOc1ccc2nc(-c3ccccc3)nc(SCC(=O)OC)c2c1	none
OCC1OC(n2cnc3c(=S)nc[nH]c32)CC1O (configuration not stated)	none (no result: FBPA Giardia inh, Sm TGR inh)
O=C(Oc1cc2oc(=O)cc(-c3ccccc3)c2cc1Cl)C1CCCCC1	none
CC(C)c1ccc(N2CCN(C(=O)c3ccccc3NC(=O)/C=C\C(=O)O)CC2)cc1	Sm TGR inh 40µM
COc1ccc(C(=O)C2CCCN(C(=O)c3ccc(CSC)o3)C2)cc1F (configuration not stated)	Sm TGR inh 28µM (no result: FBPA Giardia inh)
Cc1ccc(CCNC(=O)CS(=O)Cc2nc(-c3cccs3)oc2C)cc1 (configuration not stated)	Sm TGR inh 8.91µM
O=S(=O)(c1ccc(Cl)cc1)c1nc(-c2ccco2)oc1SCc1ccc(F)cc1	Sm TGR inh inconclusive, FMDV inh inconclusive (no result: FBPA Giardia inh, RE007 growth inh)
O=S(=O)(NCc1cccnc1)c1cccn1-c1ncc(C(F)(F)F)cc1Cl	HCMV antiviral -61 (no result: Sm TGR inh)
CCCCc1c(C)nc(Nc2ccc(OC)cc2)[nH]c1=O	none (no result: RE007 growth inh)
Brc1ccc(-c2nnc3c4ccccc4nc(N4CCOCC4)n23)cc1	none
CCCN1C(=O)C(Cc2nc3ccccc3c(=O)n2CC)c2cc(Br)ccc21 (configuration not stated)	HCMV antiviral -73 (no result: FBPA Giardia inh, RE007 growth inh)
CCCN1C2=NS(=O)(=O)CCN2c2ccccc21	HCMV antiviral -101.4
c1ccc(C[n+]2ccc3ccccc3c2)cc1	none (no result: FBPA Giardia inh, Sm TGR inh)
COc1ccc(N2CCN(CCCNC(=O)c3c(C)nn(-c4ccc(F)cc4)c3-n3cccc3)CC2)cc1	FMDV inh inconclusive (no result: FBPA Giardia inh, RE007 growth inh)
CC(C)c1ccc(OCC(=O)NNC(=S)NC(=O)C2CC2)cc1	HCMV antiviral -98, RE007 growth inh inconclusive (no result: FBPA Giardia inh)
O=C(c1ccccc1Br)N(Cc1ccccc1)c1ccccc1	HCMV antiviral -61.5
CCOC1(NC(=O)c2ccccc2)C(C)=CC(=O)C=C1C	Sm TGR inh 25.1µM, Tb PYK inh inconclusive
O=C(Nc1ccc2c(c1)OCCO2)C1CCCN(S(=O)(=O)c2cccc3nsnc23)C1 (configuration not stated)	HCMV antiviral -77 (no result: FMDV inh)
COc1cc(NC(=O)c2cccs2)c(C(=O)OCC(=O)c2cc(C)n(-c3ccccc3)c2C)cc1OC	FMDV inh 4µM
CC1CCCN(CCCNC(=O)c2ccc3c(c2)N(Cc2cccc(Cl)c2)C(=O)c2ccccc2S3=O)C1 (configuration not stated)	HCMV antiviral -81.3 (no result: FBPA Giardia inh, Sm TGR inh)
COc1ccccc1NS(=O)(=O)c1cc(NC(=O)c2[nH]c(C)c(C(C)=O)c2C)ccc1N1CCOCC1	HCMV antiviral -90
Cc1ccc(C(=O)N/N=C/c2cc(Br)ccc2O)cn1	HCMV antiviral -102
Cc1ccc2occ(CN3CCOc4ccc(C(C)(O)COc5ccccc5)cc4C3)c(=O)c2c1 (configuration not stated)	none (no result: FBPA Giardia inh, HCMV antiviral, Sm TGR inh, RE007 growth inh, Tb PYK inh)
Cc1cc(C)cc(OCC(O)CN2CCC(CN3C(=O)c4cccc5cccc(c45)C3=O)CC2)c1 (configuration not stated)	HCMV antiviral -101.4, FMDV inh inconclusive
O=[N+]([O-])c1ccccc1CNCCCCCO	Sm TGR inh 50µM (no result: FBPA Giardia inh)
CCOc1ccccc1CNS(=O)(=O)c1cc2c(cc1C)NC(=O)CO2	none (no result: FBPA Giardia inh, RE007 growth inh)
COc1cc(/C=N\Nc2ccc([N+](=O)[O-])cc2)ccc1OCC(=O)Nc1ccc(C)c(C)c1	HCMV antiviral -72
CCN(Cc1ccncc1)Cc1ccc2c(c1)CN(C(=O)c1cccc(-n3nc(C)cc3C)c1)CCO2	none (no result: FBPA Giardia inh, HCMV antiviral, Sm TGR inh, RE007 growth inh, Tb PYK inh)
CC1=C(C(=O)OC2CCCC2)C(c2cccc(Cl)c2Cl)CC(=O)N1 (configuration not stated)	HCMV antiviral -75, FMDV inh inconclusive (no result: FBPA Giardia inh, RE007 growth inh)
Cc1cnc(C(=O)NCc2c(C)ncc3c2CCN(C(=O)/C=C/c2cccs2)C3)cn1	none (no result: FBPA Giardia inh, HCMV antiviral, Sm TGR inh, RE007 growth inh, Tb PYK inh)
CCOC(=O)c1sc(=S)n(C)c1NC(=O)c1ccccc1	FMDV inh inconclusive
O=C(NCc1ccccc1Cl)C1CCN(S(=O)(=O)c2ccc3c(c2)CCCN3C(=O)C2CCC2)CC1	FMDV inh inconclusive (no result: FBPA Giardia inh, RE007 growth inh)
CC1(NCc2ccc(Cl)cc2)COP(=O)(NCc2ccccc2)OC1 (configuration not stated)	HCMV antiviral -83 (no result: FBPA Giardia inh, Sm TGR inh)
CCCCCCN1C2=NCCCN2c2ccccc21	HCMV antiviral inconclusive, FMDV inh inconclusive
CSc1ccc(C(=O)C2CCCN(C(=O)c3ccc4c(c3)OCO4)C2)cc1 (configuration not stated)	none (no result: FBPA Giardia inh)
C[C@H]1CNC(=O)c2c(C(=O)Nc3ccc(CNC(=O)OC(C)(C)C)cc3)ncn21	HCMV antiviral inconclusive, FMDV inh 28µM (no result: FBPA Giardia inh, Sm TGR inh)
COCCn1c(=N)c(C(=O)NCCc2ccccc2)cc2c(=O)n3cccc(C)c3nc21	HCMV antiviral -68.7 (no result: FBPA Giardia inh, Sm TGR inh)
Cc1ccc(C)c(NC(=O)Cn2cc(S(=O)(=O)N3CCCC3)c(S(=O)(=O)N3CCCC3)c2)c1	none (no result: FBPA Giardia inh, RE007 growth inh)
O=C(CCNS(=O)(=O)c1cccc2nsnc12)Nc1ccc2c(c1)OCCO2	none
O=c1c2ccccc2nc(-c2ccccc2)n1-c1cccc(O)c1	none
Cc1cc(C(C)(C)C)cc(C)c1Cn1c2[n+](c3ccc(C(F)(F)F)cc31)CCCCC2	HCMV antiviral -95, FMDV inh 28µM
CSc1ncc(/C=C2/C(=O)NC(=O)N(c3ccc(C(C)C)cc3)C2=O)cn1	Sm TGR inh 11µM (no result: RE007 growth inh)
CC1CCN(C(=O)NC(=O)c2ccccc2)CC1	none (no result: FBPA Giardia inh)
CCOC(=O)N1CCc2c(sc3c2c(=O)n(Cc2ccccc2)c(=O)n3Cc2ccccc2F)C1	none
